# Screening results: PubChem BioAssay, National Center for Advancing Translational Sciences (NCATS)
# A selection: hits, their analogues and other compounds. The true share with any hit is near 2.4%.
# Tb PFK block = T. brucei PFK enzyme inhibition; O15648; T. brucei PFK, ADP-Glo luminescence; Potency, µM (series often up to 57.5 µM), for inactives: top-dose activity, negative = inhibition, most hits filed as inhibitors; actives 0.17% (n = 330,000);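 note: 0% = uninhibited 1x PFK enzyme wells and -100% = no-enzyme wells; nearly all actives have a fitted effect of over 60% in size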
#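 In TEA buffer at pH 8.0 with 5 mM MgCl2, enzyme (1.25 nM) converted F6P (0.5 mM) and ATP (0.1 mM) for 45 min at room temperature. ADP product was read by luciferase luminescence.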
# PKM2 act = increases activity of human pyruvate kinase M2; P14618; purified PKM2, Kinase-Glo ATP luminescence, activation; response scale: 0% is enzyme alone, no compound; Potency, µM (titrated, usually from 57.5 µM), inactives show at the highest dose activation, most hits filed as activators; actives 0.34% (n = 260,000); note: % is set by controls: 0 for no effect and ±100 for the full control effect; nearly all actives have a fitted effect of over 55% in size
#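 Purified hPK-M2 (>95% pure) converted ADP (0.1 mM final) to ATP with 0.5 mM PEP in 50 mM imidazole pH7.2, KCl, MgCl2, Tween 20, BSA; 1 h at room temperature. ATP detected by Kinase-Glo luminescence.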
# Rango dissoc inh = inhibition of RanGTP-driven Rango-importin beta dissociation; O95149+P62826; Biochemical FRET Rango-importin beta, RanGTP-induced dissociation; Potency, µM (series often up to 46.1 µM), inactives show top-dose activity change, negative = inhibition; actives 0.071% (n = 340,000); calls by dose curve; note: % of control where 0% means no effect; nearly all actives have a fitted effect of over 45% in size
#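 Recombinant Rango FRET biosensor (EYFP–snurportin 1 IBB–cerulean CFP10) at 0.1 uM premixed with 0.25 uM importin beta in PBS, 1 mM DTT, 0.02% Tween-20, 0.1% BSA. Compound added 5 min; RanGTP-RCC1 (0.6 uM Ran, 2 mM GTP, 0.2 uM RCC1) then triggers release, read at 45 min.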
# Rango complex inh = Rango-importin beta binding inhibition | actives 0.031% (n = 340,000) | Rango CFP/YFP FRET sensor + importin beta, 45 min | Potency, µM (titrated, usually from 92.2 µM), for the others: at the highest dose inhibition of complex formation; calls by dose curve;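 note: 0% = DMSO wells and 100% = buffer wells lacking importin beta; nearly all actives have a fitted effect of over 15% in size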
# Target sequence (Q14974 whole entry, looked up): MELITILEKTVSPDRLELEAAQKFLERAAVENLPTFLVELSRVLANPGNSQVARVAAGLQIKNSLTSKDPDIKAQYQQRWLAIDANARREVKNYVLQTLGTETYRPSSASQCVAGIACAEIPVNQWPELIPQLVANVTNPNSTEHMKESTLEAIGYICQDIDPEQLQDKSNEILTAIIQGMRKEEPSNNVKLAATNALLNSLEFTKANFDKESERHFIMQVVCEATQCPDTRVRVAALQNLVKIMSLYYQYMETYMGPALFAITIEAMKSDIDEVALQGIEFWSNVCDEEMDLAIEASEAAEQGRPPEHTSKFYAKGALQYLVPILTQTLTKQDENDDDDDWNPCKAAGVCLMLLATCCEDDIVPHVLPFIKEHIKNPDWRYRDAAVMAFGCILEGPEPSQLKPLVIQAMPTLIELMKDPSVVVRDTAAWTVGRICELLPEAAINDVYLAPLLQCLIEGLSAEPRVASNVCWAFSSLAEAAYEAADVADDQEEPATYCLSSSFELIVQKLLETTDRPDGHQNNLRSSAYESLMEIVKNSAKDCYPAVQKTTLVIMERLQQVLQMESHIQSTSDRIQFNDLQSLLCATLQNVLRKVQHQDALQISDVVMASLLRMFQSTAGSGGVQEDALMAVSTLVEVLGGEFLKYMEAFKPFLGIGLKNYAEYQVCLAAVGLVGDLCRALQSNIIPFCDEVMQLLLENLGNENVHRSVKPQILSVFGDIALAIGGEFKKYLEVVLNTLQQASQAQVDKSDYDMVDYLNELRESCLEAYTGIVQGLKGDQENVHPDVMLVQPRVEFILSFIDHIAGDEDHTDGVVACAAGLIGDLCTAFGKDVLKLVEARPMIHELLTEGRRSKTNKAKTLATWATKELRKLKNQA
#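 FRET biosensor Rango (snurportin 1 IBB between N-terminal EYFP and C-terminal Cerulean), 50 nM in PBS/1 mM DTT/0.02% Tween-20/0.1% BSA, preincubated 5 min RT with compound; 0.125 microM importin beta added, 45 min RT, CFP/YFP FRET ratio read.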
# Tb PGK inh = T. brucei PGK inhibition. PGK/GAPDH coupled, Kinase-Glo luminescence, 60 min. Potency, µM (titrated, usually from 57.5 µM), inactives show top-dose activity change, negative = inhibition, most hits filed as inhibitors. actives 0.043% (n = 380,000). P07378; note: % is set by controls: 0 for no effect and ±100 for the full control effect; nearly all actives have a fitted effect of over 60% in size
#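 Recombinant glycosomal PGK reaction used 1,3-bisphosphoglycerate generated in-well by GAPDH (100nM final) in 100mM TEA pH 7.6, 5mM MgCl2, 0.01% Tween-20. After 60 minutes at room temperature, ATP was read by Kinase-Glo Plus luminescence end-point.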
# ELG1 repair inh = blocks ELG1-dependent DNA repair in HEK293T cells; HEK293T ELG1-luciferase reporter, luminescence, 16 h; DNA damage induced by 5-fluorouridine; Potency, µM (series often up to 46.1 µM), without a hit: top-dose activity change, negative = inhibition, hits mostly inhibitors; actives 2.3% (n = 330,000); AID 504467; note: % is set by controls: 0 for no effect and ±100 for the full control effect; nearly all actives have a fitted effect of over 55% in size
#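 Cells (2,000 per well) received 5-fluorouridine plus test compound or DMSO and were incubated 16 hr at 37 °C, 5% CO2. Luciferase activity was read by luminescence 30 min after ONE-Glo addition; signal suppression marked inhibition of damage-induced ELG1 function.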
# ELG1 FLuc counter = luciferase inhibition in cell-free luciferin readout for ELG1 hits; Potency, µM (titrated, usually from 46.1 µM), for inactives: top-dose activity change, negative = inhibition, hits mostly inhibitors; shares compounds with ELG1 repair inh; actives 3% (n = 350); cell-free firefly luciferase luminescence counter-screen, ViewLux; note: % is set by controls: 0 for no effect and ±100 for the full control effect
# ELG1 Luc conf = human ELG1 repair inhibition, luciferase-tagged ELG1 confirmation | shares compounds with ELG1 repair inh | HEK293T ELG1-luciferase levels, luminescence; cells co-treated with 5-fluorouridine | Potency, µM (titrated, usually from 46.1 µM), for inactives: top-dose activity change, negative = inhibition, usual class: inhibitors | actives 68% (n = 670) | AID 624248; note: % is set by controls: 0 for no effect and ±100 for the full control effect; nearly all actives have a fitted effect of over 55% in size
# ELG1 MMS Luc = inhibits ELG1-dependent repair under MMS stimulation in HEK293T cells; shares compounds with ELG1 repair inh; HEK293T luciferase-tagged ELG1 level, MMS stimulated; Potency, µM (top dose mostly 46.1 µM), without a hit: at the top dose activity change, negative = inhibition, usual class: inhibitors; actives 53% (n = 670); AID 624249; note: % is set by controls: 0 for no effect and ±100 for the full control effect; nearly all actives have a fitted effect of over 60% in size
# ELG1 5FU viab = confirmation of ELG1 repair inhibitors: viability with 5FU | shares compounds with ELG1 repair inh | cell viability with 5-FU, ELG1-dependent repair | 670 tested, under 10 active | Potency, µM (highest dose often 46.1 µM), for the others: at the highest dose activity change, negative = viability loss, usual class: cytotoxic;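 note: ELG1-luc HEK293T cells cotreated with 5-fluorouridine at 10 µM final; viability measured 16 h after compound addition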
# ELG1 MMS viab = confirmation of ELG1 repair inhibitors: viability with MMS; shares compounds with ELG1 repair inh; Cell viability with MMS, ELG1-dependent DNA repair; Potency, µM (doses to about 46.1 µM), for the others: at the highest dose activity change, negative = viability loss, hits mostly cytotoxic; actives 33% (n = 670); AID 624251;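 note: ELG1-luc HEK293T cells co-treated with 10 µM MMS; viability read 16 h after compound addition; % is set by controls: 0 for no effect and ±100 for the full control effect; nearly all actives have a fitted effect of over 60% in size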
# Cell viab unstim = unstimulated viability counter-screen for ELG1 repair hits. cell viability counter-screen, unstimulated, luminescence. actives 8% (n = 900). Potency, µM (titrated, usually from 45.9 µM), for inactives: at the top dose activity change, negative = loss of viability, actives largely listed as cytotoxic. shares compounds with ELG1 repair inh;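 note: compound exposure lasted 16 hours before reading; % is set by controls: 0 for no effect and ±100 for the full control effect; nearly all actives have a fitted effect of over 55% in size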
# FLuc biochem = inhibits purified firefly luciferase, counter-screen for ELG1 hits | purified firefly luciferase, luminescence counter-screen | actives 10% (n = 350) | Potency, µM (titrated, usually from 57.5 µM), for inactives: at the highest dose activity, negative = inhibition, most hits filed as inhibitors | shares compounds with ELG1 repair inh; note: % is set by controls: 0 for no effect and ±100 for the full control effect
# Active calls of the source: *; i = inactive; u = inconclusive; x = no result given. Unless noted, calls come from the whole dose curve; as a rule, active = well fitted curve in the direction sought with a large enough effect; inconclusive = small, poorly fitted or top-dose-only effect, or another doubt; inactive = no such curve, though single readings can be large; an effect the other way counts as inactive or inconclusive. Potency is the fitted concentration of half-maximal effect.
SMILES,Tb PFK block,PKM2 act,Rango dissoc inh,Rango complex inh,Tb PGK inh,ELG1 repair inh,ELG1 FLuc counter,ELG1 Luc conf,ELG1 MMS Luc,ELG1 5FU viab,ELG1 MMS viab,Cell viab unstim,FLuc biochem
CCOc1ccc(CC(=O)Nc2ccc(NC(=O)c3ccco3)cc2)cc1OCC,8%,2%,-7%,-1%,i,2.3µM*,x,u,0.063µM*,12%,0.07µM*,8%,x
COc1ccc(-n2c(C)c([N+](=O)[O-])c3ccc(O)c(CN(C)C)c32)cc1,-14%,1%,5%,0%,9%,0.92µM*,u,1.4µM*,2.5µM*,-2%,6%,u,6%
O=C1CC(=O)N(Cc2cccs2)C(=O)N1,-1%,4%,-19%,u,0%,3%,x,x,x,x,x,x,x
O=C(N/N=C/c1ccccc1O)NC12CC3CC(CC(C3)C1)C2,10%,x,-7%,2%,13%,u,x,x,x,x,x,x,x
CCOC(=O)c1ccc(NC(=O)CCc2nc(-c3ccccc3Cl)no2)cc1,-4%,3%,5%,0%,6%,-5%,x,x,x,x,x,x,x
O=C1c2cccc(OCc3ccc(F)cc3)c2CCN1Cc1ccccc1,-1%,-1%,8%,1%,1%,u,x,u,4.4µM*,-10%,6.3µM*,u,x
O=C(Nc1cnn(Cc2ccc(Cl)cc2Cl)c1)c1noc2c1CCc1ccccc1-2,x,x,x,x,-2%,x,x,x,x,x,x,x,x
Cn1c(=O)c2c(ncn2CC(=O)OCCCC(=O)c2ccc(Br)cc2)n(C)c1=O,7%,x,9%,5%,4%,u,-3%,u,2.5µM*,-2%,2.2µM*,u,2%
CCn1c(C(=O)N2CCC(C(=O)NCCc3ccccc3)CC2)cc2sccc21,x,x,x,x,-4%,x,x,x,x,x,x,x,x
